The target of experiment [1] is Tumor necrosis factor receptor superfamily member 10B (Homo sapiens) (UniProt O14763). The experiment is described as follows: viability loss of caspase-8 NB7 cells with TRAIL – with/without TRAIL, luminescence panel, confirmation (AID 651596). The settings on record: NB7 neuroblastoma + caspase-8, TRAIL sensitization, NB7 Caspase-8, with TRAIL, mean of runs, at 10 µM, stronger effect = higher value.

Experiment in experiment [2]: as above
The following applies: NB7 neuroblastoma + caspase-8, without TRAIL, NB7 Caspase-8, without TRAIL, mean of runs, at 10 µM.

Experiment [3] deals with Tumor necrosis factor receptor superfamily member 10B (Homo sapiens) (UniProt O14763). Nature of the experiment: compound enhancement of TRAIL-induced cell killing – NB7 cells plus caspase-8, luminescence, panel, dose response (AID 652002). The following applies: NB7 neuroblastoma +caspase-8, TRAIL sensitization, luminescence viability, NB7+Caspase-8, with TRAIL, run 1; at 12.5 µM (top of the series).

For experiment [4] the target is unchanged. The description is as above. The following applies: NB7 neuroblastoma +caspase-8, TRAIL sensitization, luminescence viability, NB7+Caspase-8, with TRAIL, run 2; at 12.5 µM (top of the series).
Experiment in experiment [5]: as above
The following applies: NB7 neuroblastoma +caspase-8, no TRAIL, compound-alone cytotoxicity counter-screen, luminescence viability, NB7+Caspase-8, run 1; at 12.5 µM (top of the series) unless noted. A general note: Counterscreens check selectivity or assay interference.

Experiment in experiment [6]: as above
The settings on record: NB7 neuroblastoma +caspase-8, no TRAIL, compound-alone cytotoxicity counter-screen, luminescence viability, NB7+Caspase-8, run 2; at 12.5 µM (top of the series) unless noted.

Tumor necrosis factor receptor superfamily member 10B (Homo sapiens), sequence (O14763 whole entry, looked up): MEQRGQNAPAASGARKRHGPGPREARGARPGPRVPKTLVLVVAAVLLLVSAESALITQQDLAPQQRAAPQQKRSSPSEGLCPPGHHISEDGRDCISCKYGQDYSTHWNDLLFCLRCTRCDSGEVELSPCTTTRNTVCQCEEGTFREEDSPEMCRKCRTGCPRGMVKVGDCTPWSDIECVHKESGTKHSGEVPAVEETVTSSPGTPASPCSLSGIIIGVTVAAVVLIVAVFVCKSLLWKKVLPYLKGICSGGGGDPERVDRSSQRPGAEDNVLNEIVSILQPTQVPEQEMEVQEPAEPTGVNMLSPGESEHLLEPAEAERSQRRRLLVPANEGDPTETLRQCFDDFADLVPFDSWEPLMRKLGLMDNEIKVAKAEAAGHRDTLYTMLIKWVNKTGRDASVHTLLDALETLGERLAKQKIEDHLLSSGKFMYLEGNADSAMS

On to `O=c1[nH]c(=S)[nH]c2c1C(c1ccc(Cl)c(Cl)c1)OC(CCc1ccccc1)C2` (stereo unspecified), for which the values for the activity in experiment [1] and in experiment [2] were 57.9% and 37.3%, respectively. Further, the activity, % sensitization in experiment [3] was -9.52%; in experiment [4], -15.8%; in experiment [5], -5.58%; in experiment [6] it was 14%.
As for `O=C(Nc1ccc2c(c1)OCCO2)NC1CCCCC1`, the activity was determined as 49.5% in experiment [1] and 35.8% in experiment [2]. Moreover, the activity, % sensitization came to 31.2% in experiment [3], 41.7% in experiment [4], 32.9% in experiment [5] and 21% in experiment [6].
As to `C#Cc1ccc(NC(=O)C2(C)CCN2C(=O)Cc2ccc(C(C)C)cc2)cc1` (stereo unspecified), the values for the activity in experiment [1] and in experiment [2] were 79.1% and 49.2%, respectively. The activity, % sensitization in experiment [3] was found to be 18.4%; in experiment [4], 11.5%; in experiment [5], 1.52%; in experiment [6], 54.8%.
`COc1ccccc1/C=C/C=N/n1c(-c2cc(-c3ccccc3)n[nH]2)n[nH]c1=S`: the activity in experiment [1] was found to be 71.2%; in experiment [2], 39.3%. The activity, % sensitization in experiment [3] was -29.9%; in experiment [4], -8.86%; in experiment [5], 10.6%; in experiment [6], -34.4%.
In the case of `C/C(=N\NC(=O)c1csc(C)c1C)c1ccco1`, the activity came out at 46.9% in experiment [1] and 40.4% in experiment [2]. Also, the activity, % sensitization in experiment [3] was 34.8%; in experiment [4] it was 13.8%; in experiment [5], 22.5%; in experiment [6], -4.13%.
For the compound `CCN(CC)c1ccc(NC(=O)Nc2ccccc2)cc1`, the activity in experiment [1] is 52%; in experiment [2], 47%. Further, the activity, % sensitization in experiment [3] was determined as 37.6%; in experiment [4], 44.7%; in experiment [5], 12%; in experiment [6] it was 31.2%.
For the compound `O=C(N/N=C/c1ccc2cccnc2c1)c1ccco1`, the results for the activity in experiment [1] and in experiment [2] were 47.2% and 37%, respectively. Besides, the activity, % sensitization was 37.5% in experiment [3], 50.7% in experiment [4], 39.1% in experiment [5] and 35.6% in experiment [6].
Regarding `Cc1cccc2nc(=S)n(C(=O)c3ccco3)n12`, the activity turned out to be 54.6% in experiment [1] and 44.5% in experiment [2]. The activity, % sensitization was -5.2% in experiment [3], -6.02% in experiment [4], -1.17% in experiment [5] and -18.3% in experiment [6].
For the compound `CCN(CC)S(=O)(=O)c1ccc(C(=O)OCC(=O)Nc2ccc(-c3nc4ccc(C)cc4s3)cc2)cc1`, the activity in experiment [1] worked out at 68.5%; in experiment [2] it was 55%. The activity, % sensitization is 20.1% in experiment [3], -0.711% in experiment [4], 13.4% in experiment [5] and -8.61% in experiment [6].
As to `COc1cccc(C(=O)Nc2ccc(C3CC3(Cl)Cl)cc2)c1` (stereo unspecified), the activity in experiment [1] was 47%; in experiment [2], 46.5%. Further, the activity, % sensitization was found to be 12.6% in experiment [3], 30.2% in experiment [4], 5.52% in experiment [5] and 21.8% in experiment [6].
In the case of `O=C(Oc1c(CN2CCOCC2)cc(Cl)c2cccnc12)c1cccs1`, the activity in experiment [1] worked out at 53.1%; in experiment [2], 53.5%. Also, the activity, % sensitization in experiment [3] was 24.4%; in experiment [4], 44.5%; in experiment [5], 8.65%; in experiment [6] it was -4.1%.
On to `CC1(Cc2ccc(OC(F)(F)F)cc2)C(=O)Nc2ccc(S(=O)(=O)NC3CCCCC3)cc21` (stereo unspecified), for which the figures for the activity in experiment [1] and in experiment [2] were 46.4% and 31%, respectively. Besides, the activity, % sensitization in experiment [3] was -0.836%; in experiment [4], -0.606%; in experiment [5], 23.3%; in experiment [6] it was 28.2%.
In the case of `Cc1cc(-c2ccccc2)nc(Nc2nc3c(C)cccc3c(=O)[nH]2)n1`, the figures for the activity in experiment [1] and in experiment [2] were 59.1% and 38%, respectively. Also, the activity, % sensitization in experiment [3] was determined as 41.7%; in experiment [4] it was 10.5%; in experiment [5], 22.2%; in experiment [6] it was 5.22%.
Turning to `COC(=O)c1ccc(/C=C(\C#N)c2ccccn2)cc1`, the activity in experiment [1] turned out to be 51%; in experiment [2], 40.8%. Further, the activity, % sensitization in experiment [3] is -7.25%; in experiment [4], -19.4%; in experiment [5] it was -8.36%; in experiment [6], -11%.
`CC(C)C[C@H](NC(=O)c1nc[nH]c1C(=O)N[C@@H](CC(C)C)C(=O)OCc1ccccc1)C(=O)OCc1ccccc1`: the results for the activity in experiment [1] and in experiment [2] were 71.4% and 38.8%, respectively. The activity, % sensitization was -20.3% in experiment [3], 9.61% in experiment [4], 0.235% in experiment [5] and -15.4% in experiment [6].
Regarding `Cc1ccc(-n2nnc(-c3cccnc3Cl)n2)cc1`, the activity in experiment [1] amounted to 56.4%; in experiment [2] it was 47.5%. Further, the activity, % sensitization was 33.6% in experiment [3], -11.1% in experiment [4], 12% in experiment [5] and -10.2% in experiment [6].
For `C=Cc1ccc(Cn2c(C)c(C(=O)NCc3cccc(C(F)(F)F)c3)sc2=O)cc1`, the activity in experiment [1] is 60.2%; in experiment [2], 20.5%. Besides, the activity, % sensitization in experiment [3] is -5.7%; in experiment [4], -12.9%; in experiment [5] it was 5.05%; in experiment [6], 6.45%.
Take `CSc1ccc(/C=C/c2ccc3cccc(O)c3n2)cc1`: the activity in experiment [1] came out at 48.5%; in experiment [2], 53.9%. Further, the activity, % sensitization in experiment [3] was 31.9%; in experiment [4] it was 41.1%; in experiment [5] it was 23.2%; in experiment [6] it was 36.6%.
Turning to `CCCCC1CCC(C(=O)N(CCC(C)C)c2c(N)n(CCCC)c(=O)[nH]c2=O)CC1` (stereo unspecified), the activity worked out at 90.3% in experiment [1] and 39.2% in experiment [2]. In addition, the activity, % sensitization in experiment [3] was -14.2%; in experiment [4], -10.1%; in experiment [5] it was -5.24%; in experiment [6], -5.58%.
For the compound `Clc1nc(Cl)c2ncn(-c3ccccc3)c2n1`, the figures for the activity in experiment [1] and in experiment [2] were 81% and 52.3%, respectively. Further, the activity, % sensitization in experiment [3] is -4.89%; in experiment [4], -7.36%; in experiment [5], 2.2%; in experiment [6], -11.5%.
In the case of `CC1(C)N=C(N)N=C(N)N1c1ccc(CCCCc2ccccc2)cc1`, the activity in experiment [1] amounted to 53.6%; in experiment [2] it was 54.3%. For the same compound, the activity, % sensitization was 58.2% in experiment [3], 52.2% in experiment [4], 1.29% in experiment [5] and 66.9% in experiment [6].
As for `Cc1nc2cc(NC(=O)Nc3cccc([N+](=O)[O-])c3)ccc2n1C`, the activity turned out to be 64.2% in experiment [1] and 54.4% in experiment [2]. For the same compound, the activity, % sensitization in experiment [3] is 44.4%; in experiment [4], 49.5%; in experiment [5] it was 0.985%; in experiment [6] it was 3.35%.
Turning to `CCCCc1nc(NCCN)c(C#N)c2c1CSC(C)(C)C2`, the activity in experiment [1] turned out to be 72.5%; in experiment [2], 53.7%. In addition, the activity, % sensitization was -8.34% in experiment [3], -1.9% in experiment [4], 3.06% in experiment [5] and -6.28% in experiment [6].
As to `O=C(N/N=C/c1cccc(OC(=O)c2ccco2)c1)c1ccc(F)cc1`, the values for the activity in experiment [1] and in experiment [2] were 57.1% and 28.9%, respectively. The activity, % sensitization in experiment [3] was 54.4%; in experiment [4] it was 46.3%; in experiment [5], 49.2%; in experiment [6], 40.8%.
With `NNC(=O)C1CCCn2c1nc1sc3c(c1c2=O)CCCC3` (stereo unspecified), the activity in experiment [1] came to 51%; in experiment [2], 52.8%. Further, the activity, % sensitization was 5.3% in experiment [3], -9.76% in experiment [4], -17.6% in experiment [5] and 12.5% in experiment [6].
Turning to `O=C(NC(=S)Nc1nc2c(s1)CCCC2)c1ccccc1`, the results for the activity in experiment [1] and in experiment [2] were 69.8% and 47.3%, respectively. Moreover, the activity, % sensitization in experiment [3] was -8.98%; in experiment [4], 47.5%; in experiment [5] it was 2.65%; in experiment [6], -0.817%.
Turning to `COc1ccc(-c2cc(C(=O)OCC(=O)Nc3ccc4c(c3)OCO4)c3ccccc3n2)cc1`, the results for the activity in experiment [1] and in experiment [2] were 54.6% and 48.5%, respectively. Besides, the activity, % sensitization in experiment [3] amounted to 31.3%; in experiment [4], 43.9%; in experiment [5] it was 34.3%; in experiment [6], 46.2%.
In the case of `Cn1nnc(NC(=O)c2ccc(C(C)(C)C)cc2)n1`, the activity in experiment [1] came to 58.1%; in experiment [2] it was 51.8%. Besides, the activity, % sensitization in experiment [3] is 47.5%; in experiment [4], 61.4%; in experiment [5], -4.98%; in experiment [6], 39.7%.
Regarding `CC(C)(C)OC(=O)[C@H](Cc1ccccc1)NC(=O)c1[nH]cnc1C(=O)Nc1ccccc1F`, the activity in experiment [1] stood at 54.9%; in experiment [2], 54.8%. The activity, % sensitization is 16.8% in experiment [3], -4.6% in experiment [4], 6.22% in experiment [5] and 2.55% in experiment [6].
`CCN(CC)c1ccc(/C=N/NC(=O)c2ccco2)cc1`: the values for the activity in experiment [1] and in experiment [2] were 56.5% and 53.3%, respectively. The activity, % sensitization stood at 25% in experiment [3], 39.3% in experiment [4], 34% in experiment [5] and 23.6% in experiment [6].
Take `Cc1cc2nc3ccc(N(C)C)cc3nc2cc1N`: the values for the activity in experiment [1] and in experiment [2] were 52.4% and 32.9%, respectively. Moreover, the activity, % sensitization came to 38.9% in experiment [3], 39.1% in experiment [4], 24.2% in experiment [5] and 12.1% in experiment [6].

The record behind these values is PubChem BioAssay.
